Measured values: the supplement of paper PMC4466236
Whole data set: some 33,000 sequences, median “E-score (dimensionless, -0.5 to 0.5)” near -0.058, cut for the highest 2% near 0.35. This excerpt belongs to a sample that is enriched for the highest values.

Test system: MvaT
Test: PBM 8-mer E-score (mean of HK and ME arrays) (E-score (dimensionless, -0.5 to 0.5)); higher = stronger relative binding preference
How it was run: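 Full-length P. aeruginosa MvaT, with glutathione S-transferase fused to its N-terminus (cloned into pTH6838 by isothermal assembly), was tested by protein binding microarray using a previously described protocol. Two universal double-stranded 60-mer arrays (ME and HK) were used, each with a constant 25-mer primer region and a variable 35-mer region covering all 8-mers. The rank-based 8-mer E-score (-0.5 to 0.5) is the mean of the two arrays, parsed with a custom Python script.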

Sequence | PBM 8-mer E-score
CCTAATTA | 0.358
ATCTAGCA | 0.152
CTATAAAG | 0.0669
AATTCTAC | 0.188
AGTGCGCA | 0.13
ACTATATA | 0.452
CATATTCG | 0.173
AGTATTAA | 0.328
AGGGCCTG | -0.226
GCTAGGAA | -0.167
CACATTAA | 0.305
AGGAATGG | -0.0828
ACGACCTC | -0.143
AAATGACT | 0.114
ATCTGCAT | 0.0581
ACTATTAT | 0.425
ATAATCTA | 0.344
CGACAACA | 0.0714
AATTATCA | 0.325
AACCACTG | -0.0219
CAATCGGA | -0.0769
GACTATAA | 0.316
GTACTATA | 0.329
AAGCCGCT | -0.232
GGCGTCCA | -0.193

Sequence | PBM 8-mer E-score
AACATGTA | 0.347
CCTGGCGC | -0.207
CTGGAACA | 0.00992
GTTGGCCA | -0.0756
AACTTAGG | 0.182
ATAAGTAG | 0.341
AGCCGCAA | -0.0521
AACTTTAA | 0.385
ATATAACA | 0.423
GCCCCACC | -0.292
GGATTAAC | 0.111
ACCCTTCC | -0.184
CTCCGCCA | -0.247
GCCACGCA | -0.169
CCCGGGGA | -0.299
ACATATCG | 0.243
AAGATATG | 0.136
CGACCCAA | -0.0201
CTTTATAA | 0.344
GTTTCACA | -0.00657
GTGACCCA | -0.143
AATATAGG | 0.288
CCCTGATC | -0.224
CTTATACA | 0.229
GGGCCGAC | -0.267

Sequence | PBM 8-mer E-score
AATTAGTC | 0.282
AGTTTTAG | 0.162
ATAATAGA | 0.364
ACACGACG | -0.192
TGGCGACA | -0.132
CGATTTAA | 0.238
GGTTTATA | 0.242
GATCAATA | 0.152
GCGTCAGA | -0.131
AAATAAAT | 0.428
CCGGCGCA | -0.0431
CAGAGCCC | -0.374
AGCGTCGC | -0.197
TGTATTAA | 0.39
AAAAAGAG | 0.0446
AAGTCGAT | -0.0445
TAAACTAA | 0.34
CCGAGACA | -0.0391
GTAAATTA | 0.391
CATATACC | 0.166
GCGGGTTA | 0.0558
GCCGCTGA | -0.231
CTAAATAA | 0.365
AAAATCAA | 0.18
TCTAATAA | 0.332

Sequence | PBM 8-mer E-score
ATTATAAT | 0.468
TCTTTTAA | 0.296
CTCATATA | 0.324
TATTAACA | 0.437
CTATGTAC | 0.112
AAATCAGT | 0.111
ATTATTGA | 0.354
AATACAAA | 0.357
CGCAAGAG | 0.0446
TCAAGTGA | -0.00408
AAATAAGA | 0.309
ACAAATAC | 0.247
GCTCTTGA | -0.154
GAATATCA | 0.209
AAGCGTCA | -0.00559
GGAATAAA | 0.289
TATCTGAA | 0.238
CAAACCTA | 0.0792
TTGTACAA | 0.161
ATAATTAT | 0.467
CACTATTC | 0.0563
ATACTCAT | 0.175
CATAATAC | 0.327
TACCATAA | 0.271
CATACAAA | 0.206

Sequence | PBM 8-mer E-score
AGCCAACA | 0.0763
AAAACAAT | 0.349
TAATCTAA | 0.292
CAAGCAGG | -0.0598
ACCATATC | 0.099
TAGAAAAA | 0.0922
AAAGTATG | 0.216
CGTATTAA | 0.35
CAATAATC | 0.19
GAATCAAA | 0.13
ACTATTTC | 0.201
AAAACGTA | 0.142
CAAGTATA | 0.373
GTCGTGAA | -0.22
ATTCATTA | 0.219
AACTACGG | 0.0587
ACCTACGA | -0.0935
ATAGTATG | 0.21
AATATGAA | 0.329
GAGGGTGC | -0.16
AAATTACA | 0.274
AGTATAAC | 0.36
GGACTTTA | -0.06
AAAGTTAC | 0.212
AATATTGT | 0.355

Sequence | PBM 8-mer E-score
CAAATATA | 0.433
AGTTATAA | 0.43
AATCCGCC | -0.0734
AAGTTTCA | 0.303
CCTATATA | 0.35
AGCACGGA | -0.111
GCCTGACA | -0.188
ATTGTTAA | 0.393
ACTCAGTA | 0.118
AGGTCGCG | -0.202
AATTGCTG | 0.0923
ATTATCTA | 0.269
CCAATGAC | -0.153
CTTATTCC | 0.221
CATATAGA | 0.187
AATAATGG | 0.372
GTAGTTAA | 0.283
CCACCTCG | -0.129
CCTTAATA | 0.298
GCTTATGA | -0.0922
AAAGTAAA | 0.306
AAACTATT | 0.371
AAAATATT | 0.435
AGTATTAG | 0.27
CCAGATAA | 0.165

Sequence | PBM 8-mer E-score
GTATATAA | 0.401
AAAATATA | 0.43
CTTTAAAA | 0.287
AACTATTA | 0.399
ATAACATC | 0.302
GGGTGCAA | -0.0874
ACATTATA | 0.396
GAGGAAAC | -0.144
ACTTAAAT | 0.331
ATGTAAAT | 0.327
ATACAATG | 0.204
TCCTTCAA | -0.14
CCGCGCCC | -0.155
AGATATCC | -0.0391
ACACGTGT | -0.0859
ATTGGTGG | 0.00541
CATACTAA | 0.198
AGCTCCCG | -0.29
CAAAATAA | 0.343
ATCGACAC | -0.0169
ATTTACGA | 0.167
GCATTAAC | 0.114
CATTACAA | 0.166
AGTTAATG | 0.271
ATGACCAC | -0.00499

Sequence | PBM 8-mer E-score
AAAGTAAC | 0.206
AACCTACC | -0.156
CGTCCCCC | -0.209
ATAACTTA | 0.429
CAGCAAAC | 0.014
GTATATCA | 0.237
GATATAGA | 0.206
ACATAATC | 0.222
AAGTTGTC | 0.168
TAAGTTAA | 0.426
TAAAGGAA | 0.0516
CGCAAGTA | 0.195
TCGCCAAA | -0.0154
ATAAATCG | 0.255
CAGTGGAC | 0.0119
CTATTAGC | 0.136
ATTAGCCC | 0.0535
ATACTGGG | 0.00507
CCAAATTA | 0.228
AGTTTTAC | 0.221
CACTACGA | -0.0417
CTAATGTA | 0.23
CTACATGC | -0.081
TTAAGAAA | 0.242
GATGTATA | 0.289

Sequence | PBM 8-mer E-score
CCCGGATA | -0.0749
TAATACTA | 0.37
GGACGTTA | -0.103
TAATATGA | 0.354
CATTTATA | 0.347
ATTTAAAG | 0.354
TAACATTA | 0.374
TACTTATA | 0.389
ATACTCGG | 0.0138
AACCTCCA | -0.115
CCTGCTCC | -0.302
CCTGCGCC | -0.28
GTATAAGA | 0.278
CGCGATAA | 0.143
AAGTTATC | 0.256
CACCTAAG | -0.143
ACACCCCC | -0.251
AACTAAAT | 0.351
GAAGATGA | -0.128
AAATTAGT | 0.281
ATAAATGA | 0.316
ATGACATG | -0.0134
AGTGGGCA | 0.0126
CTCTAAAA | 0.0251
CGCACGTA | -0.1

Sequence | PBM 8-mer E-score
AAGTATAT | 0.399
TCCAGGCA | -0.215
CTATACAA | 0.202
GATTAAGA | 0.157
AGTTATTG | 0.312
ACGGTAAT | 0.18
GAGACATC | -0.0544
AAATTAGG | 0.165
ATTAATCC | 0.332
TGTTATAA | 0.437
ACCTATAA | 0.208
ACAATTAG | 0.315
GAATATAA | 0.38
GATTAAAC | 0.191
AACATAAA | 0.286
GAATGCGA | 0.0642
TATAAACA | 0.373
GAACGTTA | 0.207
GTATTATA | 0.437
ACTTAAAG | 0.159
ACGCAGTG | -0.257
AAAATATG | 0.251
ACCCAATC | -0.0955
GTTAATAA | 0.377
AGCAAGAG | -0.0917

Sequence | PBM 8-mer E-score
TGATCTAA | 0.0137
CTGCATGC | -0.0882
GTAATTAA | 0.343
ACTGCGAG | -0.0652
AACGCGGA | -0.163
AATATTTC | 0.404
AGGCACCA | -0.116
CTCTTATA | 0.289
GGCTTTGA | -0.0706
GTGCAAAC | 0.0651
GAGCAAAC | -0.0867
ATAACTGC | 0.286
TAATTAAA | 0.447
GTTATAGA | 0.222
ACAATATG | 0.262
AAATACCG | 0.271
ATATAGAC | 0.224
GTAGTTTA | 0.297
AAATTATG | 0.233
AACACACA | 0.187
GGACCCCA | -0.231
CCTGGCAG | -0.209
AATTGGTG | 0.0491
ATTATTAC | 0.439
CATAAAAA | 0.179

Sequence | PBM 8-mer E-score
TAGTTAGA | 0.178
GTAAATAA | 0.366
GATAATAA | 0.404
GAGTTTAA | 0.235
CTTGTCGC | -0.147
TAAATACA | 0.35
GATTAATC | 0.317
ATGTAAAA | 0.247
CTTTAATA | 0.344
ATTAATAG | 0.426
ACATATAT | 0.47
ACAAGTTA | 0.338
CTGTATAA | 0.264
CAGCACAA | -0.0547
TAAACTGA | 0.205
ACACATTG | 0.113
AAGTAATT | 0.392
TCAATTAA | 0.237
GGTATGAC | -0.144
AGAACTTA | 0.256
ACAGTCTA | -0.0014
ACTTTAAG | 0.254
AATTTAAG | 0.271
ACATAAAA | 0.23
ATTAATAC | 0.41

Sequence | PBM 8-mer E-score
AAATCCCC | -0.192
ATTTTTAA | 0.323
ACAGGGGT | -0.121
CTCATAAA | 0.0815
ATAATAAC | 0.422
CCGTTCGC | -0.222
GATATTCC | 0.229
ATGAAACA | 0.181
ATTGGTAC | 0.139
AGATATAT | 0.46
ATCGTCAC | -0.196
ACAATAAC | 0.324
GAGTTAGC | -0.00613
ACATATTG | 0.281
ATAATTCC | 0.254
ACATTAAG | 0.265
CGAGCTTC | -0.313
ACTTTTTC | 0.0911
AGAAAGAC | 0.00959
GTAATCTA | 0.151
AACTAGTG | 0.19
AAATATTT | 0.463
CCTATACA | 0.116
CAAGCAGA | -0.0444
ATGTAATA | 0.317

Sequence | PBM 8-mer E-score
CTATTATC | 0.263
AACATAAC | 0.245
CTGTTTCA | -0.122
GAGGACTC | -0.279
CCTTTAAA | 0.211
ACAGTTAT | 0.305
AGATAATC | 0.136
AGAAACGG | -0.0989
AACTTTCG | 0.255
CCGGCCTA | -0.174
ACTTATAG | 0.251
CAAATTAA | 0.286
ATAAATTG | 0.369
ATGTATTG | 0.244
AGATACCC | -0.0322
ATTAACAG | 0.334
AAACAATG | 0.201
AATACTAC | 0.271
CACATATG | 0.196
